HEK293 viab = reduces viability of HEK-293 SNCA reporter cells; HEK-293-SNCA-luc viability, GF-AFC fluorescence, 24 h; Potency, µM (top dose mostly 57.1 µM), for the others: at the highest dose activity change, negative = cytotoxicity, actives largely listed as cytotoxic; 150,000 tested, 0.12% active;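 further: 0% = DMSO-treated cells and -100% = medium-only wells without cells; nearly all actives have a fitted effect of over 30% in size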
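Cytotoxicity counterscreen: after 24 h compound treatment of genome-edited SNCA-luciferase HEK-293 cells, live-cell protease substrate GF-AFC read by fluorescence after 30 min; activity scaled between DMSO (0%) and medium-only (-100%), curves Hill-fitted.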
SNCA expr inhib = SNCA gene expression inhibition | HEK-293 SNCA-luciferase knock-in, luminescence, 24 h | Potency, µM (top dose mostly 57.2 µM), without a hit: at the top dose activity change, negative = inhibition, actives largely listed as inhibitors | 140,000 tested, 0.17% active;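 further: plate controls were DMSO cells for no effect and cell-free wells for full effect; nearly all actives have a fitted effect of over 45% in size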
HEK cytotox = HEK 293 cell cytotoxicity | HEK 293 viability, ATP luminescence (CellTiter-Glo), 48-72 h | Potency, µM (highest dose often 115 µM), without a hit: top-dose activity change, negative = cytotoxicity, hits mostly inhibitors | 94,000 tested, 6.6% active | AID 1345083; further: nearly all actives have a fitted effect of over 60% in size
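Pintool-delivered compounds were incubated with HEK 293 cells (250 cells/well) at 37 degree Celsius for 48 or 72 hr. ATP-dependent luminescence (CellTiter-Glo) then reported remaining viable cells.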
NIH3T3 tox = NIH 3T3 cell cytotoxicity. 94,000 tested, 4.3% active. Potency, µM (doses to about 96.7 µM), for the others: at the top dose activity change, negative = cytotoxicity, hits mostly inhibitors. AID 1345082. NIH 3T3 viability, CellTiter-Glo ATP luminescence, 48-72 h; further: nearly all actives have a fitted effect of over 55% in size
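Cells were seeded at 400 per well, treated with pin-transferred compound, and kept 48 or 72 hr at 37 °C before CellTiter-Glo addition and luminescence imaging of cellular ATP.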
NPR1 antag = blocks ANP-stimulated signaling of human Npr1 receptor | Potency, µM (doses to about 46.3 µM), for inactives: at the highest dose activity change, negative = inhibition, most hits filed as inhibitors | P16066 | 76,000 tested, 1.6% active | HEK293 hNpr1 GloSensor cGMP, ANP-stimulated luminescence; calls by dose curve; further: nearly all actives have a fitted effect of over 60% in size
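HEK293 cells stably expressing human Npr1 and cGMP GloSensor pGS-40F, loaded 2 h with 2% GloSensor reagent, given compound 30 min at room temperature. Luminescence read before and 20 min after 0.1 nM hNppA.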
Luciferase inh = Photinus pyralis luciferase inhibition | P08659 | purified P. pyralis luciferase, luminescence, biochemical | Potency, µM (top dose mostly 115 µM), hits mostly inhibitors | 76,000 tested, 2.5% active | AID 1347043; further: nearly all actives have a fitted effect of over 65% in size
Target sequence (P08659 whole entry, looked up): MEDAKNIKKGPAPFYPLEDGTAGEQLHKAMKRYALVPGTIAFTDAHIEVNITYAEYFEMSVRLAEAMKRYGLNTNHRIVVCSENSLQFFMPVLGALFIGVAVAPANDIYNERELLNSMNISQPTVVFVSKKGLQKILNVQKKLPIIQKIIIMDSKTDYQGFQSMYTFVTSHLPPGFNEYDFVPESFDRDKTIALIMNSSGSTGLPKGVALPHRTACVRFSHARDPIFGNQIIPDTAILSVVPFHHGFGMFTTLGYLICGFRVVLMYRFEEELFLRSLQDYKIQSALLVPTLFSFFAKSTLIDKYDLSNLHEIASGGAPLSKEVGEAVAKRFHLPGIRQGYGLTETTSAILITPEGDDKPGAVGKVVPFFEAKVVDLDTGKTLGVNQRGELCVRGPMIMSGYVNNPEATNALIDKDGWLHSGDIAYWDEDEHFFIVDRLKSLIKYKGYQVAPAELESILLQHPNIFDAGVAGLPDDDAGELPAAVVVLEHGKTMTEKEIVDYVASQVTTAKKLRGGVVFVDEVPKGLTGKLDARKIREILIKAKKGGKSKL
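Inhibitors were tested against purified firefly luciferase in a biochemical, low-substrate format (both substrates at 10uM) and luminescence measured with a CCD imager.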
Starred values were filed as active, the others as inactive; i = inactive; ? = inconclusive; / = not tested or not shown; ! = repeats disagree; [ ] = another dose, or the depositor's remark. This is a sample that favours compounds with a hit; in the whole collection about 7.4% have one here. Unless noted, the call rests on the fitted dose curve; in most records, active means well fitted curve in the direction sought with a large enough effect; inconclusive means small, poorly fitted or top-dose-only effect, or another doubt; inactive means no such curve, though single readings can be large; an effect the other way counts as inactive or inconclusive. Unless noted, on the % scale 0 is the no-effect control and ±100 the full control effect; potency means the concentration at half of the fitted maximal effect.

SMILES | HEK293 viab | SNCA expr inhib | HEK cytotox | NIH3T3 tox | NPR1 antag | Luciferase inh
Cc1ccc(Nc2ccnc(N3CCC(NC(=O)C4CC4)CC3)n2)cc1 | -3% | ? | 45µM* | ? | / | /
NC(=O)c1cccc(-c2cc(O)cc(OC(=O)NC3CCCCC3)c2)c1 | -13%[23.9 µM] | / | / | / | / | /
CC(C)CNc1ccc2c(n1)C(C)(C(=O)NC1COC1)CN(Cc1ccccc1)C2 (stereo not given) | ? | ? | ? | ? | -11%[70.6 µM] | i
Cc1ccc(-n2c(C3CCN(C(=O)COc4ccc(Cl)cc4C)CC3)n[nH]c2=O)cc1 | 9% | 1% | ? | -78% | 18% | i
COc1ccc(OC)c(NC(=O)CSc2c3c(nc4ccccc24)CCCC3)c1 | ? | 22µM* | / | / | / | /
COc1ccc(F)cc1-c1ccc(CN2CCC(N[S+](=O)([O-])c3cccs3)C2)cc1 (stereo not given) | / | / | 40µM* | ? | / | /
Cc1ccccc1N1CCN(C(=O)c2nnn3c2COC(c2ccc(Cl)cc2)C3)CC1 (stereo not given) | 5% | 1% | 0% | 0% | 4% | i
Cc1ccsc1C(=O)N1CCC2(CC1)C(=O)N(c1cccc(F)c1)C2c1ccccc1 (stereo not given) | -17% | -22% | 25µM* | ? | / | /
O=C(Nc1cccc(C(F)(F)F)c1)N[C@H]1[C@H](O)[C@@H](Oc2ccccc2)[C@@H]2OC[C@H]1O2 | ? | ? | ? | 79µM* | -28%[70.6 µM] | i
COc1cc(C)c2c(c1C)C[C@H]([C@H](C)C(=O)NC1CCCC1)CC2 | -20%[87.6 µM] | -15%[87.6 µM] | 40µM* | ? | ? | i
O=C(Cn1nc2c(cc1=O)CCCCC2)Nc1nc(-c2ccccn2)cs1 | 3% | -6% | ? | ? | 0% | i
C=CCNC(=O)N1CC[C@@H](CC(=O)O)[C@@H](CC2=NCCc3cc(OC)ccc32)C1 | 2%[87.6 µM] | 6%[87.6 µM] | i | i | 2%[70.6 µM] | i
CC(C)C[C@@H]1N[C@H](C(=O)O)Cc2cn(Cc3ccncc3)c3cccc1c23 | 2% | 10% | -28% | -17% | 5% | i
COc1ccccc1-c1ccc(CN2CCCCC2C(=O)NCc2cccc(C(F)(F)F)c2)cc1 (stereo not given) | / | / | 28µM* | ? | / | /
Cn1cnc(S(=O)(=O)N2CC(F)(F)C[C@H]2c2nc(C3CC3)no2)c1 | -7% | 15% | 4% | -4% | 13% | i
CCN1c2cc(C(=O)Nc3cc(F)cc(F)c3)ccc2C(=O)N2CCCCCC21 (stereo not given) | 6%[12.5 µM] | -10% | ? | ? | 0% | i
COc1ccc(-c2cc(CC3(NCc4ccccc4O)COC3)no2)cc1 | -26%[87.6 µM] | 4%[87.6 µM] | 100µM* | ? | -18%[70.6 µM] | i
NC(=O)c1ccccc1OCC(=O)N1CC(CNC(=O)Nc2ccccc2)C2(C1)CN(c1ccccc1)C2 (stereo not given) | -5% | ? | ? | ? | -1% | i
COCc1cc(C[C@@H]2CC[C@H](O)[C@@H](CNCc3cccc(F)c3)O2)no1 | -3%[87.6 µM] | 11%[87.6 µM] | ? | -1%[174 µM] | -1%[70.6 µM] | i
C/C(=C\C(=O)C(C)C1CCC2C3=C(CCC21C)C1(C)CCC(=O)C(C)(C)C1(O)CC3)C(C)(C)O (stereo not given) | -16%[23.9 µM] | / | / | / | / | /
Cn1ncc2c(C(=O)Nc3cccc(Cl)c3)cc(-c3cccc(F)c3)nc21 | / | / | 35µM* | ? | / | /
Cn1nc(-c2ccncc2)cc1NC(=O)c1cccc(Br)c1 | -8% | -25% | ? | ? | / | /
Cc1noc(C)c1CC(=O)N1CCCC(c2nn(C)c(=O)n2C(C)C)C1 (stereo not given) | 11% | -5% | 0% | 4% | -2% | i
O=C(Nc1cccc(Cl)c1)c1ccc2nnc(-c3ccc(Cl)cc3)n2c1 | -30% | -9% | 40µM* | 45µM* | / | /
O=c1c2nc(NCc3ccccc3)ccc2ncn1Cc1ccccn1 | -4%[87.6 µM] | 76%[87.6 µM] | ? | 79µM* | 5%[70.6 µM] | i
SMILES | HEK293 viab | SNCA expr inhib | HEK cytotox | NIH3T3 tox | NPR1 antag | Luciferase inh
O=C(Cn1nc2c(cc1=O)CCCC2)Nc1nc2ccccc2s1 | -11% | 2% | ? | -25% | 0% | i
CC(=O)N1CCCC1C(=O)Nc1ccc(-c2nc3ccccc3o2)cc1 (stereo not given) | -3% | 131% | ? | -8% | 1% | 16µM*
CCN1c2cc(C(=O)Nc3ccc(C)c(C)c3)ccc2C(=O)N2CCCCC21 (stereo not given) | 13%[12.5 µM] | -20% | 28µM* | 28µM* | -10% | i
CCN1c2cc(C(=O)Nc3ccc(C(F)(F)F)cc3)ccc2C(=O)N2CCCCC21 (stereo not given) | ? | -13% | ? | ? | -4% | i
C=C(C)C(=O)O[C@H]1C[C@@](C)(OC(C)=O)[C@@]2(O)CC[C@@](C)(O)[C@H](OC(C)=O)[C@@]23OC(=O)C(COC)=C13 | -12%[23.9 µM] | / | / | / | / | /
Cc1ccc(CN2CCc3nc(C(=O)Nc4cccnc4)oc3CC2)o1 | -4%[87.6 µM] | 83%[87.6 µM] | ? | -21%[138 µM] | -10%[70.6 µM] | ?
Cc1nc2scc(CC(=O)NCC(C)C)n2c(=O)c1-c1cc(C)n(-c2ccc(C(C)C)cc2)n1 | 2% | -4% | 79µM* | ? | -11% | ?
C=CCn1cc2c3c(cccc31)[C@H](CC(C)C)N[C@H](C(=O)NC1CCC1)C2 | -13%[87.6 µM] | ? | 63µM* | ? | -5%[70.6 µM] | i
Cc1ccc(-n2nc(C)c([C@@H]3C=C[C@@H](NC(=O)CC(C)(C)CC(=O)O)C3)c2C)cc1Cl | 3% | 43% | -19% | ? | -8% | i
CS(=O)(=O)N1CCC(OC2CCN(C(=O)Nc3ccc4c(c3)OCCO4)CC2)CC1 | -6% | 81% | -3% | -6% | 1% | 35µM*
CCN1c2cc(C(=O)Nc3ccccc3)ccc2C(=O)N2CCCCCC21 (stereo not given) | 15%[12.5 µM] | 24% | 40µM* | ? | -3% | i
CC(C)c1noc(C2CCCN(S(C)(=O)=O)CCC(=O)NCC2)n1 (stereo not given) | 10% | 2% | 0% | i | 2% | i
CN(C(=O)c1cc(-c2ccccc2O)on1)c1ccccc1 | -16% | 85% | / | / | / | /
C[C@]12CC[C@@H]3c4ccc(O)c(O)c4CC[C@H]3[C@@H]1CCC2=O | 3% | / | / | / | / | /
Cc1ccc(C(=O)N2CCCC2C(=O)N2CCC3(CC2)CC(=O)Nc2ccccc2O3)cc1 (stereo not given) | -5% | -8% | -26% | -24% | / | /
O=C(O)CCn1ncc2cc(OCC3CCN(c4ncc(F)cn4)CC3)ccc21 | 7%[87.6 µM] | ? | -10%[172 µM] | ? | 0%[70.6 µM] | ?
O=C(c1ccc(-c2ccc(N3CCCCCC3)nc2)cc1)N1CCCC1 | -24% | -17% | 28µM* | 32µM* | ? | ?
